Laboratory results: PubChem BioAssay (NCI)
This is part of a sample that, as a whole, favours compounds with a hit. Of some 79,000 tested, about 15% had one in any assay. Unmarked numbers belong to inactive results. Active and inactive are the calls of the source. Rule as the data show it: active = growth inhibition above about 70%; inactive = the rest.

Key:
[1] = NCI Yeast Anticancer Drug Screen. Data for the rad50 strain (AID 155);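 also: 0% = growth of vehicle-only cultures of the same strain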; settings: S. cerevisiae rad50 strain growth inhibition; at 50.0 µM; hits give high values
Outline: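 Growth of the mutant yeast was measured after compound exposure and referenced to vehicle-treated cultures.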

[2] = NCI Yeast Anticancer Drug Screen. Data for the mec2-1 strain (AID 157); settings: S. cerevisiae mec2-1 strain, at 50.0 µM, hits give high values
Outline: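 Test agents were screened against the mec2-1 yeast strain, with defined DNA repair or cell cycle alteration. Growth was scored as inhibition against vehicle-only controls.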

[3] = NCI Yeast Anticancer Drug Screen. Data for the sgs1 mgt1 strain (AID 161);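 also: 0% = growth of cultures given vehicle only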; settings: S. cerevisiae sgs1 mgt1 strain, at 50.0 µM, hits give high values
Outline: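 Read-out: growth inhibition vs vehicle controls. Cells: mutant yeast strain deficient in DNA damage repair.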

[4] = NCI Yeast Anticancer Drug Screen. Data for the cln2 rad14 strain (AID 165);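 also: 0% = growth equal to vehicle treated cultures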; settings: S. cerevisiae cln2 rad14 strain, at 50.0 µM, hits give high values
Outline: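 Growth of compound-exposed yeast (cln2 rad14 genotype) measured and expressed as inhibition relative to vehicle.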

[5] = NCI Yeast Anticancer Drug Screen. Data for the bub3 strain (AID 167); settings: S. cerevisiae bub3 mutant strain, at 50.0 µM, hits give high values
Outline: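 Whole-cell yeast assay. The mutant strain was incubated with compounds, and growth inhibition was determined by comparison with vehicle-treated cells.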

[6] = NCI Yeast Anticancer Drug Screen. Data for the mlh1 rad18 strain (AID 175); settings: S. cerevisiae mlh1 rad18 strain growth inhibition; at 50.0 µM; hits give high values
Outline: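 In this whole-cell yeast screen, a strain with altered DNA damage repair is challenged with compound, and its growth is measured against matched vehicle-treated controls.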

COc1ccc(/C=C2\N=C(c3ccccc3)OC2=O)c(Br)c1OC(C)=O
growth inhibition [1]: -20.1% | growth inhibition [2]: 0.7% | growth inhibition [3]: -12.7% | growth inhibition [4]: -12.3% | growth inhibition [5]: -0.8% | growth inhibition [6]: 14.3%

NC1=NN(S(=O)(=O)c2ccc(Cl)cc2)CC1
growth inhibition [1]: -14.7% | growth inhibition [2]: -6.25% | growth inhibition [3]: -8.75% | growth inhibition [4]: -21.7% | growth inhibition [5]: -3.3% | growth inhibition [6]: 5.95%

C=C[C@]1(C)CC(=O)C(C(C)C=O)[C@]12C(=O)Oc1cccc(C)c1C2=O (some centres not stated)
growth inhibition [1]: 63.9% | growth inhibition [2]: 85.5% (active) | growth inhibition [3]: 79% (active) | growth inhibition [4]: 58.1% | growth inhibition [5]: 71.8% (active) | growth inhibition [6]: 86.7% (active)

O=C1OC2C3c4ccccc4C(c4c3ccc3ccccc43)C2O1 (configuration not stated)
growth inhibition [1]: 10.1% | growth inhibition [2]: 10.9% | growth inhibition [3]: 19.8% | growth inhibition [4]: 19.7% | growth inhibition [5]: 24.1% | growth inhibition [6]: 29.2%

CCCCCN(CCCCC)c1ccc(/C=C/c2ccnc3ccccc23)cc1
growth inhibition [1]: 1.6% | growth inhibition [2]: 7.05% | growth inhibition [3]: 22.9% | growth inhibition [4]: -15.7% | growth inhibition [5]: -10.2% | growth inhibition [6]: 14.6%

CCOC(=O)C1S(=O)(=O)OCCOS1(=O)=O
growth inhibition [1]: -19.2% | growth inhibition [2]: -26.6% | growth inhibition [3]: -7.45% | growth inhibition [4]: 0.75% | growth inhibition [5]: -14.8% | growth inhibition [6]: -27.8%

CC1=C(C)OCC1
growth inhibition [1]: 8.9% | growth inhibition [2]: 4% | growth inhibition [3]: 9.25% | growth inhibition [4]: 7.85% | growth inhibition [5]: 4.2% | growth inhibition [6]: 5.5%

COc1cccc2c1C(=N)c1c(O)c3c(c(O)c1C2=O)C[C@@](O)(C(=O)CO)C[C@@H]3OC1CC(N)C(O)C(C)O1 (some centres not stated)
growth inhibition [1]: 55.4% | growth inhibition [2]: 23.2% | growth inhibition [3]: -8.7% | growth inhibition [4]: 22.4% | growth inhibition [5]: -16.9% | growth inhibition [6]: -13.9%

Oc1c(Br)cc(Br)cc1/C=N/c1nc(-c2ccccc2)cs1
growth inhibition [1]: 98.5% (active) | growth inhibition [2]: 92.1% (active) | growth inhibition [3]: 99% (active) | growth inhibition [4]: 92.5% (active) | growth inhibition [5]: 97.4% (active) | growth inhibition [6]: 99% (active)

Cc1nc2ccc(Cl)cc2c(Cl)c1CCCl
growth inhibition [1]: 12.1% | growth inhibition [2]: 6.5% | growth inhibition [3]: -19.9% | growth inhibition [4]: -8.15% | growth inhibition [5]: 31.5% | growth inhibition [6]: 13.8%

Cc1cn(C2CC(O)C(O)C(C)O2)c(=O)[nH]c1=O (configuration not stated)
growth inhibition [1]: 22.2% | growth inhibition [2]: 6.15% | growth inhibition [3]: 24.6% | growth inhibition [4]: 5.8% | growth inhibition [5]: 12.2% | growth inhibition [6]: 25.4%

COc1cc2c(oc(=O)c3c4occc4cc(OC)c23)c2cccc(O)c12
growth inhibition [1]: -31.6% | growth inhibition [2]: -47% | growth inhibition [3]: -37.2% | growth inhibition [4]: -13.6% | growth inhibition [5]: -24.8% | growth inhibition [6]: -56.2%

CC1CC(C2=CC=CCS2)=Nc2ccccc2S1 (configuration not stated)
growth inhibition [1]: -8.25% | growth inhibition [2]: -16.2% | growth inhibition [3]: 33.5% | growth inhibition [4]: 19.9% | growth inhibition [5]: 5.3% | growth inhibition [6]: 18.8%

CSc1ccccc1C(C)(C)O
growth inhibition [1]: 24.6% | growth inhibition [2]: -2.55% | growth inhibition [3]: 3.35% | growth inhibition [4]: -29.8% | growth inhibition [5]: -1.4% | growth inhibition [6]: 26.4%

Cc1cc(O)c(C(C)C)cc1CN1CCCCC1
growth inhibition [1]: 0% | growth inhibition [2]: -25.1% | growth inhibition [3]: -14.2% | growth inhibition [4]: 0.15% | growth inhibition [5]: -2.85% | growth inhibition [6]: -3.3%

COc1ccc(-c2cc(=O)c3c(O)cc(O)cc3o2)c(OC)c1OC
growth inhibition [1]: -22.2% | growth inhibition [2]: -17.7% | growth inhibition [3]: -21.1% | growth inhibition [4]: 6.95% | growth inhibition [5]: -26.6% | growth inhibition [6]: 4.05%

C=CN1C(=O)NC(C)(CC(C)C)C1=O (configuration not stated)
growth inhibition [1]: -1.15% | growth inhibition [2]: -10.2% | growth inhibition [3]: -6% | growth inhibition [4]: 6.75% | growth inhibition [5]: -7.25% | growth inhibition [6]: 18.4%

O=NN(CCCl)C(=O)Oc1ccc2ccccc2c1
growth inhibition [1]: 29.4% | growth inhibition [2]: -9.35% | growth inhibition [3]: 16.1% | growth inhibition [4]: -24.8% | growth inhibition [5]: 6.2% | growth inhibition [6]: -0.5%

Nc1nc2c(c(-c3ccc(F)cc3)n1)COC/C2=C\c1ccc(F)cc1
growth inhibition [1]: 31.5% | growth inhibition [2]: 24% | growth inhibition [3]: 15.2% | growth inhibition [4]: 22.1% | growth inhibition [5]: 40.8% | growth inhibition [6]: 19.6%

CCOC(=O)NC(Nc1ncccn1)(C(=O)OCC)C(F)(F)F (configuration not stated)
growth inhibition [1]: -28.9% | growth inhibition [2]: -29.4% | growth inhibition [3]: -77.3% | growth inhibition [4]: -15.6% | growth inhibition [5]: -39.8% | growth inhibition [6]: -34.9%

OCC1CCCC1
growth inhibition [1]: 12.3% | growth inhibition [2]: -18.4% | growth inhibition [3]: -0.05% | growth inhibition [4]: -2.95% | growth inhibition [5]: -1.5% | growth inhibition [6]: 9.7%

Cc1ccc(S(=O)(=O)Oc2c(Cl)cc(Cl)cc2Cl)cc1
growth inhibition [1]: -2.4% | growth inhibition [2]: 9.35% | growth inhibition [3]: 26.4% | growth inhibition [4]: -19.1% | growth inhibition [5]: 24.8% | growth inhibition [6]: 29.8%

CCOC(=O)CCC1(CCC(=O)OCC)CCCCCCCCC(CCC(=O)OCC)(CCC(=O)OCC)C(=O)C1=O
growth inhibition [1]: 12.9% | growth inhibition [2]: 12.3% | growth inhibition [3]: -14.7% | growth inhibition [4]: 38% | growth inhibition [5]: -4.7% | growth inhibition [6]: -1.3%

Nc1cc(C(=O)O)c(O)c(Cl)c1O
growth inhibition [1]: 31.3% | growth inhibition [2]: 7.05% | growth inhibition [3]: 12.3% | growth inhibition [4]: 21.6% | growth inhibition [5]: 4.5% | growth inhibition [6]: 29.8%

COC(=O)c1cc(=O)[nH]c2c1c(=O)[nH]c(=O)n2C
growth inhibition [1]: 5.7% | growth inhibition [2]: 9% | growth inhibition [3]: -4.7% | growth inhibition [4]: -39.2% | growth inhibition [5]: 7.1% | growth inhibition [6]: 21.4%

COc1cccc2cc(-n3nnc4ccccc43)c(=O)oc12
growth inhibition [1]: -8.6% | growth inhibition [2]: 18.1% | growth inhibition [3]: 4.6% | growth inhibition [4]: 7.6% | growth inhibition [5]: 25.8% | growth inhibition [6]: 9.85%

CC(=O)NC1C(OCC(=O)NC(C)C(=O)NC(CCC(=O)NCCCCCNc2ccc([N+](=O)[O-])c3[nH]c4ccccc4c(=O)c23)C(N)=O)C(O)C(CO)OC1(C)OCc1ccccc1 (configuration not stated)
growth inhibition [1]: -7.65% | growth inhibition [2]: -3.35% | growth inhibition [3]: 1.05% | growth inhibition [4]: 21.2% | growth inhibition [5]: -12.1% | growth inhibition [6]: 18.1%

O=C(CCCSCCCC(=O)NN=C1CCSCC1)NN=C1CCSCC1
growth inhibition [1]: -0.9% | growth inhibition [2]: -4.3% | growth inhibition [3]: 10.8% | growth inhibition [4]: 21.2% | growth inhibition [5]: -7.85% | growth inhibition [6]: -7.65%

Cc1csc(C)[n+]1CC(=O)c1ccccc1
growth inhibition [1]: -10% | growth inhibition [2]: -5.45% | growth inhibition [3]: -8.4% | growth inhibition [4]: -20.2% | growth inhibition [5]: -6.1% | growth inhibition [6]: -29.1%

Cn1c(=O)c2c(-c3ccccc3)onc2n(C)c1=O
growth inhibition [1]: 16.3% | growth inhibition [2]: 12.8% | growth inhibition [3]: 22.4% | growth inhibition [4]: 33.7% | growth inhibition [5]: 2.8% | growth inhibition [6]: 44.8%

O=[N+]([O-])c1ccc(OC2OC(CO)C(O)C(O)C2O)cc1 (configuration not stated)
growth inhibition [1]: 31.2% | growth inhibition [2]: -0.45% | growth inhibition [3]: -4.7% | growth inhibition [4]: 5.1% | growth inhibition [5]: 24% | growth inhibition [6]: 10.2%

C[N+](C)(C)CC(=O)N/N=C(\Cc1nc2ccc([N+](=O)[O-])cc2[nH]c1=O)C(=O)Nc1nc2ccc([N+](=O)[O-])cc2s1
growth inhibition [1]: 47.2% | growth inhibition [2]: 29.9% | growth inhibition [3]: 24.6% | growth inhibition [4]: -6.05% | growth inhibition [5]: 53.2% | growth inhibition [6]: 16.9%

N#C/C(=C\c1ccccc1)C(=O)Nc1ccccc1
growth inhibition [1]: 17.3% | growth inhibition [2]: 3.5% | growth inhibition [3]: -1.35% | growth inhibition [4]: -4.15% | growth inhibition [5]: -4.7% | growth inhibition [6]: 22.6%

Cc1cccc(C)n1
growth inhibition [1]: -1.85% | growth inhibition [2]: -22.1% | growth inhibition [3]: -3.15% | growth inhibition [4]: -1.85% | growth inhibition [5]: -6.55% | growth inhibition [6]: -21.4%

O=C(O)Cc1cc(CC(=O)O)cc(CC(=O)O)c1
growth inhibition [1]: -3.8% | growth inhibition [2]: -18.8% | growth inhibition [3]: 6.05% | growth inhibition [4]: 5.2% | growth inhibition [5]: 1.6% | growth inhibition [6]: -17.9%

COC(=O)C12CC3CC(CC(C(=O)O)(C3)C1)C2
growth inhibition [1]: -10.2% | growth inhibition [2]: -7.95% | growth inhibition [3]: -4.8% | growth inhibition [4]: -3.2% | growth inhibition [5]: -1.65% | growth inhibition [6]: -14.8%

CN1CCc2ccccc2/C(=C(/O)c2ccccc2)C1=O
growth inhibition [1]: 28.8% | growth inhibition [2]: 7.15% | growth inhibition [3]: 12.3% | growth inhibition [4]: 24.9% | growth inhibition [5]: 13.3% | growth inhibition [6]: 10.1%
